This note sets out measurements from PubChem BioAssay (Tox21).

Experiment [1] has as its target Thyrotropin-releasing hormone receptor (Homo sapiens) (UniProt P34981). Kind of experiment: qHTS assay to identify small molecule agonists of the thyrotropin-releasing hormone receptor (TRHR) signaling pathway (AID 1346891; calls by dose curve; note: series mostly up to about 58 µM). The essentials: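 Screening of agonists relied on calcium signalling in HEK293 cells expressing human TRHR: dye loading 2 h at 37 °C preceded compound addition and a 3-min fluorescence time course.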

Experiment [2] is described as follows: Human pregnane X receptor (PXR) small molecule agonists, qHTS cell viability counter screen (AID 1346977). Note: nearly all actives have a fitted effect of over 50% in size. The essentials:
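Tox21 qHTS format; PXR-Luc HepG2, 2,000/well, charcoal-stripped FBS 5%. Cpd exposure 24hr. Read: CellTiter-Fluor fluorescence, multiplexed with luciferase.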

Experiment [3] is described as follows: Caspase-3/7 induction in HepG2 cells by small molecules, qHTS assay (AID 1346978). Note: nearly all actives have a fitted effect of over 15% in size. The essentials: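 Wild-type HepG2 cells (2,000/well) were settled 5 h at 37 C, 5% CO2, then exposed to compounds in DMSO for 17 h. Caspase-3/7 activity was read by luminescence 30 min after adding Caspase-Glo 3/7 reagent at room temperature.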
On the technique in general: Quantitative high-throughput screening tests each substance at several concentrations.

A short description of experiment [4]: Caspase-3/7 induction in CHO-K1 cells by small molecules, qHTS cell viability counter screen (AID 1346979). Note: nearly all actives have a fitted effect of over 35% in size. Note: potency is the fitted concentration of half-maximal effect. The essentials:
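CellTiter-Fluor viability check, qHTS format: wild-type CHO-K1, 16hr compound treatment, 1hr reagent incubation, fluorescence read.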

The nature of experiment [5]: Caspase-3/7 induction in CHO-K1 cells by small molecules, qHTS assay (AID 1346980). Note: nearly all actives have a fitted effect of over 15% in size. A digest of the protocol: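 Wild-type cells were seeded at 1,500 per well and settled 5 hr at 37 C, 5% CO2, then exposed to DMSO-dissolved compounds for 17 hr. Caspase-Glo 3/7 reagent was added, and luminescence was read after 30min at room temperature.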
Experiment [6] is described as follows: Caspase-3/7 induction in HepG2 cells by small molecules, qHTS cell viability counter screen (AID 1346981). Note: series mostly up to about 92 µM; nearly all actives have a fitted effect of over 30% in size. The essentials: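 The parent HepG2 line is plated at 2,000 cells per well and rested 5 hr before compound pinning from DMSO stocks. Following a 16-hr treatment at 37 C, a fluorogenic live-cell substrate (CellTiter-Fluor) reports viability after 1 hr.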

The target of experiment [7] is Nuclear receptor subfamily 1 group I member 2 (Homo sapiens) (UniProt O75469). As to the kind of experiment: CYP3A4 induction through human pregnane X receptor (PXR) by small molecules, qHTS assay (AID 1346984). Note: nearly all actives have a fitted effect of over 40% in size. The essentials:
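Human PXR activation is tracked via CYP3A4 promoter-luciferase in DPX-2 (HepG2) cells. Compounds treat cells for 24hr at 37C, and luminescence is read after One-Glo.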

Experiment [8] shares this target. As to the kind of experiment: Human pregnane X receptor (PXR) small molecule agonists, qHTS assay (AID 1346982). Note: nearly all actives have a fitted effect of over 35% in size. Note: potency is the fitted concentration of half-maximal effect. The essentials:
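After plating in 5% charcoal-stripped FBS and a 5 hr rest, PXR-Luc HepG2 cells received compounds in DMSO. Following 24 hr at 37 C, ONE-Glo was added and light output read.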

Experiment [9] deals with Nuclear receptor subfamily 1 group I member 2 (Rattus norvegicus) (UniProt Q9R1A7). Kind of experiment: Rat pregnane X receptor (rPXR) activation by small molecules, qHTS assay (AID 1346983). Note: nearly all actives have a fitted effect of over 20% in size. Particulars: rPXR luciferase reporter cells, One-Glo luminescence, 24 h; stronger effect = higher value. A digest of the protocol:
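Cell-based rPXR luciferase reporter assay, 2,000 cells per well, rested 5hr at 37 C before compound addition in DMSO, then 24 hr at 37 C. One-Glo reagent was added and luminescence read after 30 min at room temperature.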

Experiment [10] addresses Nuclear receptor subfamily 1 group I member 2 (Homo sapiens) (UniProt O75469). As to the kind of experiment: Human pregnane X receptor (PXR) activation by small molecules, qHTS assay (AID 1346985). Note: nearly all actives have a fitted effect of over 40% in size. The essentials: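 DPX-2 cells (HepG2 co-transfected with a PXR response element and a CYP3A4-promoter luciferase construct) were seeded at 2,000 per well, rested 5 hr at 37C, then exposed to DMSO-dissolved compounds for 24 hr. Activation was read as luciferase luminescence.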

“And” between values parts separate entries of the source, which are not always exact repeats. Identical values can stand only once. A number with no mark means an inactive call. Records with an inconclusive call do not appear. The source made the active and inactive calls. Unless noted, calls come from the whole dose curve; as a rule, active = well fitted curve in the direction sought with a large enough effect in the repeat runs; inconclusive = weak or mixed curves; inactive = no such curve, though single readings can be large; an effect the other way counts as inactive or inconclusive.
% is set by controls: 0 for no effect and ±100 for the full control effect.

Sequence of Nuclear receptor subfamily 1 group I member 2 (Rattus norvegicus) (Q9R1A7 whole entry, looked up): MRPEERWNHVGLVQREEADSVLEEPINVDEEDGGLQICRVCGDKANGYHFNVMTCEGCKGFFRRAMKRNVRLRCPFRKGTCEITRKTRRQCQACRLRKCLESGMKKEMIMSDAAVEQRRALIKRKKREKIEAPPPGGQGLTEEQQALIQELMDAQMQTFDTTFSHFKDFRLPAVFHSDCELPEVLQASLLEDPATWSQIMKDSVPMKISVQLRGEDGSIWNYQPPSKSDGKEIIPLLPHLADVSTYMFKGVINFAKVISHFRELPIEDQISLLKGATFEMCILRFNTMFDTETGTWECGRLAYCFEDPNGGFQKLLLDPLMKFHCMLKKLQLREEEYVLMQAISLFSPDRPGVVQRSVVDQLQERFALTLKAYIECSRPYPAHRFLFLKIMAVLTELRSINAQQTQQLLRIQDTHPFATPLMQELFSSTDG
Sequence of Thyrotropin-releasing hormone receptor (Homo sapiens) (P34981 whole entry, looked up): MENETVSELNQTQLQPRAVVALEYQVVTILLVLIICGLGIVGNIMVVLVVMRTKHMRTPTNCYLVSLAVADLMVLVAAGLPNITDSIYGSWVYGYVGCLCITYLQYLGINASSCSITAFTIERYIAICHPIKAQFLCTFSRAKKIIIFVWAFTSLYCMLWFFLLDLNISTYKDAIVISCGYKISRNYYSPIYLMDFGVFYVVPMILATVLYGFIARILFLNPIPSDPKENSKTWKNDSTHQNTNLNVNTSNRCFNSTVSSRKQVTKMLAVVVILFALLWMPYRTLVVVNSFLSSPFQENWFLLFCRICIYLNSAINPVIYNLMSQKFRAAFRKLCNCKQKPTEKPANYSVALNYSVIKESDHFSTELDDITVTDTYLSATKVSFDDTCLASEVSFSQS
Sequence of Nuclear receptor subfamily 1 group I member 2 (Homo sapiens) (O75469 whole entry, looked up): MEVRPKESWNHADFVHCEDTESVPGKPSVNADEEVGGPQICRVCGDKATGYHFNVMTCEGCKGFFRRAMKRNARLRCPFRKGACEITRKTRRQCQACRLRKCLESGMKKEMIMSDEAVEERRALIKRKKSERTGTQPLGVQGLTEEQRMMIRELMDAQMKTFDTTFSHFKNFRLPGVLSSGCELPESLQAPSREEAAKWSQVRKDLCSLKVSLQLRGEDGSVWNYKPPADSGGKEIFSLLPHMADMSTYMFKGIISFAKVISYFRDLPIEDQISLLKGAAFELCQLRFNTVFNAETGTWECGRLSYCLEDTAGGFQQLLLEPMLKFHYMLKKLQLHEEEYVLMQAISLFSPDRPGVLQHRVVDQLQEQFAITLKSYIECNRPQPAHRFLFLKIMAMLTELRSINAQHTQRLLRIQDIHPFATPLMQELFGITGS

For `CCOC(=O)c1cccc(N)c1`, the outcome in experiment [1] and in [5] was inactive. Further, the Potency result in experiment [2], in experiment [3], in experiment [4], in experiment [6] and in experiment [7] was “inactive” in each case.
For `C=CCS(=O)(=O)O`, the call in [1] and in experiment [5] was inactive. Further, the Potency entry in experiment [3], in experiment [4] and in [6] was “inactive” in each case.
Turning to `O=c1cc(-c2ccccc2)oc2ccccc12`, the compound was classed as inactive in experiment [1] and in experiment [5]. Also, the Potency result in [3] and in experiment [6] was “inactive” each time. The Potency in experiment [4] was 68.2 µM (active); in [8], 54.5 µM (active) and 24.2 µM (active).
Regarding `O=C(O)CCCc1ccccc1`, the call in [1] and in [5] was inactive. Moreover, the Potency entry in experiment [3], in experiment [4] and in experiment [6] was “inactive” each time.
As for `N#Cc1ccc(C2CCCc3cncn32)cc1` (centres undefined), the outcome in [1] and in [5] was inactive. Besides, the Potency entry in experiment [2], in experiment [3], in experiment [4] and in [8] was “inactive” throughout.
Take `N=C(N)c1ccc2cc(OC(=O)c3ccc(N=C(N)N)cc3)ccc2c1`: the result in experiment [1] and in experiment [5] was inactive. Besides, the Potency result in experiment [2], in experiment [3], in [4], in experiment [6], in [7] and in experiment [10] was “inactive” in each case. Moreover, the max activation in experiment [9] is -2.79%.
Take `COc1ccc2c(c1)c(CC(=O)OCC(=O)O)c(C)n2C(=O)c1ccc(Cl)cc1`: the compound was called inactive in experiment [1] and in experiment [5]. For the same compound, the Potency result in experiment [3], in [4] and in experiment [6] was “inactive” each time.
Regarding `CCOC(=O)c1ccc(C)cc1`, the compound was called inactive in experiment [1] and in experiment [5]. For the same compound, the Potency result in [3], in experiment [4], in experiment [6] and in [8] was “inactive” each time.
For the compound `CC(C)(c1ccc(O)cc1)c1ccc(O)cc1`, the call in experiment [1] and in experiment [5] was inactive. Further, the Potency entry in [3] and in experiment [6] was “inactive” throughout. Besides, the Potency in [4] is 69.8 µM (active).
Consider `Cc1[nH]c(=O)c(C#N)cc1-c1ccc2nccn2c1`, for which the outcome in [1] and in experiment [5] was inactive. Further, the Potency result in experiment [2], in [3], in experiment [4], in experiment [6], in experiment [7] and in experiment [10] was “inactive” each time. Besides, the max activation in experiment [9] was 0.264%.
For the compound `c1ccc([C@H]2CN3CCSC3=N2)cc1`, the result in [1] and in experiment [5] was inactive. Further, the Potency entry in experiment [2], in experiment [3], in [4], in experiment [6], in experiment [7] and in experiment [10] was “inactive” each time. For the same compound, in experiment [9], the max activation was -1.7%.
For `CC(C[N+](C)(C)C)OC(N)=O` (centres undefined), the compound was called inactive in experiment [1] and in experiment [5]. The Potency result in [2], in experiment [3], in [4], in experiment [6], in experiment [7] and in experiment [10] was “inactive” throughout. Also, in experiment [9], the max activation was 0.875%.
With `CN1CCN(c2cc3c(cc2F)c(=O)c(C(=O)O)cn3-c2ccc(F)cc2)CC1`, the call in experiment [1] and in [5] was inactive. Also, the Potency entry in [2], in [3], in [4], in [6], in experiment [7] and in experiment [10] was “inactive” throughout. The max activation in experiment [9] was -3.97%.
With `O=C(O)COc1nn(Cc2ccccc2)c2ccccc12`, the call in experiment [1] and in experiment [5] was inactive. The Potency result in experiment [2], in [3], in experiment [6], in experiment [8], in [7] and in experiment [10] was “inactive” in each case. Moreover, the max activation in experiment [9] is -0.954%.
As to `O=Cc1cccc([N+](=O)[O-])c1`, the result in experiment [1] and in experiment [5] was inactive. Moreover, the Potency result in [3], in experiment [4], in experiment [6] and in experiment [8] was “inactive” in each case.
Regarding `CC(C)=CCCC(C)CC(=O)O` (centres undefined), the call in [1] and in experiment [5] was inactive. Further, the Potency entry in experiment [2], in [3] and in experiment [8] was “inactive” each time.
As to `CCCCOCCOCCOCCCC`, the compound was called inactive in experiment [1] and in experiment [5]. Besides, the Potency result in experiment [3], in experiment [4], in experiment [6] and in experiment [8] was “inactive” throughout.
As to `CCC(=O)OC(C)c1ccccc1` (centres undefined), the result in experiment [1] and in [5] was inactive. Besides, the Potency entry in [3], in experiment [4] and in experiment [6] was “inactive” throughout.
`CCCCC(CC)COC(=O)c1ccccc1O` (centres undefined): the outcome in [1] and in experiment [5] was inactive. For the same compound, the Potency result in [3], in experiment [4], in experiment [6], in experiment [8], in experiment [7] and in [10] was “inactive” in each case. In addition, the max activation in experiment [9] is -4.33%.
Regarding `CC1(C)CO[C@@H](CC(=O)O)CN1`, the result in [1] and in [5] was inactive. For the same compound, the Potency entry in [3], in experiment [4], in [6], in experiment [8], in [7] and in [10] was “inactive” throughout. Besides, the max activation in [9] is -0.675%.
